The list is not random: actives were taken first. Their share in the collection is about 0.86%.
CDC25B-CDK2 inh: human CDC25B-CDK2/CyclinA binding inhibition | P30305+P24941 | HTRF CDC25B-CDK2/CyclinA binding, anti-His/anti-Flag; hits give high values | z-score (no concentration beside the values) | actives 0.72% (n = 94,000); in the data active means z-score above about 3.2
TAR Tat displ: HIV-1 TAR-Tat binding disruption. HIV-1 TAR RNA, Tat peptide displacement FRET; hits give high values. z-score (test concentration not listed). actives 0.6% (n = 100,000); active means z-score of 3 or more in at least 2 runs
An asterisk follows results filed as active; x = no result shown; ! = not confirmed by another sample.

SMILES	CDC25B-CDK2 inh	TAR Tat displ
Nc1cccc(C2NC(=O)CS2)c1 (configuration not stated)	10*	0.9
Cc1cc(C)c(NC(=O)C(C)Sc2nc(C)nc3c2CCC3)c(C)c1 (configuration not stated)	0.04	-0.19
CSc1ccc(CCNC(=O)CSc2ccsc2[N+](=O)[O-])cc1	-0.52	0.24
COc1cc(OC)c(N2C(=O)c3ccncc3C2=O)cc1Cl	x	0.47
OC(COc1cccc2cccnc12)Cn1c2ccccc2c2ccccc21 (configuration not stated)	-0.9	-1.6
CSc1ccc(C2CC(=O)N3CN(c4ccc(C)cc4)CSC3=C2C#N)cc1 (configuration not stated)	5.5*	-3.1
O=C(C1CC(c2ccc(F)cc2)=NO1)N1CCN(c2ccc(F)cc2)CC1 (configuration not stated)	-1.2	0.33
CC1CCC(NC(=O)C2(C)Cn3c(cc4occc43)C(=O)N2Cc2ccco2)CC1 (configuration not stated)	x	19*
O=C1C[C@@H](c2ccc(O)cc2)Oc2cc(O[C@@H]3O[C@H](CO)[C@@H](O)[C@H](O)[C@H]3O)cc(O)c21	x	3.2
Cn1c(=O)c(=O)n(C)c2cc(S(=O)(=O)CCC(=O)N3CCc4ccccc4C3)ccc21	-1.6	4.1*
Cc1cccc(Cn2cc3c(=O)[nH]nc-3c3cc(F)ccc32)c1	1.1	1.6
Cc1[nH]c2ccccc2c1SCC(=O)NNC(=O)Nc1cccc(Cl)c1	14*	x
O=C(NCc1ccc2c(c1)OCO2)c1ccc2nc(-c3ccco3)c(-c3ccco3)nc2c1	x	60*
CC1CCN(c2nc3ccc(C(=O)c4ccccc4)cc3n3cnnc23)CC1	x	-1.4
CCN(CC)CC(C)CNC(=O)c1c(O)nc2ccccn2c1=O (configuration not stated)	-2.2	0.79
CCc1nc2nc(C)cc(NCc3ccc(C)cc3)n2n1	-1.6	-0.21
O=C(Nc1ccc2c(c1)nc1n2CCN(C2CCCCC2)C1)NC1CCCCC1	-1.3	-3
Nc1nc2c(s1)c(=O)[nH]c(=O)n2-c1ccccc1	0.38	1.2
Cc1cccc(Nc2nc(-c3ccncc3)cs2)n1	-0.7	2.5
COc1ccc(-c2noc(-c3nnn(-c4ccc(OC)c(OC)c4)c3C)n2)cc1	x	-0.54
O=C(O)C1CCCN(S(=O)(=O)c2ccc3c(c2)CCCC3)C1 (configuration not stated)	-0.86	-0.38
O=C(CN1CCSc2ccccc21)NC1CC1	x	0.94
CS(=O)(=O)Nc1nc2ccc(NC(=O)c3ccco3)cc2s1	x	-0.07
COC(=O)Cn1c(SCc2cc(C)ccc2C)nc2ccsc2c1=O	-1.6	x
Cc1cc(C)cc(NC2OC(=O)c3ccccc32)c1 (configuration not stated)	0.48	0.57
SMILES	CDC25B-CDK2 inh	TAR Tat displ
CCNc1cc(N2CCN(CCO)CC2)c2noc3c2c1C(=O)c1ccccc1-3	8.1*	15*
CCCN1CCN(c2cc(NCCOC)c3c4c(onc24)-c2ccccc2C3=O)CC1	-2.1	-0.12
Cc1c(C(=O)Nc2ccc(Cl)cn2)sc2nc3n(c(=O)c12)CCCCC3	x	4.1
COC(=O)c1[nH]c2sc3c(c2c1-n1cccc1)CCCC3	13*	1.6
CC1CCCCN1C(=O)c1cc(S(=O)(=O)N2CCCC2)cn1C (configuration not stated)	x	2.1
Cc1ccc(CS(=O)(=O)c2ncc(Cl)c(C(=O)Nc3nnc(C(C)C)s3)n2)cc1	5.5*	0.97
c1ccc2c(OCCCOc3cccc4cccnc34)cccc2c1	6.2*	x
Cc1nnc2c(Nc3ccc(O)cc3)nc3ccccc3n12	-1.6	7.2*
O=C1CC(c2ccco2)CC2=C1C(c1ccccc1)C1=C(N2)c2ccccc2C1=O (configuration not stated)	12*	0.01
Cc1c(C(=O)N2CCC(C)CC2)sc2ncn(CC(=O)N3CCOCC3)c(=O)c12	-0.91	x
CCNC(=O)C1CCCN(c2nn3c(=O)cc(C)nc3s2)C1 (configuration not stated)	-0.64	2.2
OCCNC(=S)Nc1ccc2nc3c4ccccc4c4ccccc4c3nc2c1	21*	x
COc1ccc(-c2nc(=S)c3c([nH]2)Oc2ccccc2C3)cc1OC	0.7	1.6
COc1ccc(/C=C(\C#N)C(N)=S)cc1	1.6	x
c1ccc(-n2cnc3cc(NCc4ccco4)ccc32)cc1	3.3	-0.51
Oc1cccc(-c2nc(-c3cccs3)c(-c3cccs3)[nH]2)c1	19*	-3.2
COc1ccc(CN2CSC3=C(C#N)C(c4ccc(F)cc4)CC(=O)N3C2)cc1 (configuration not stated)	3.6*	0.92
CC(C)NC(=O)CN(C)c1nnc(N2CCCC2=O)s1	-0.51	2.4
CCCCn1c(SCc2nc(-c3ccccc3)no2)nc2cc3c(cc2c1=O)OCO3	x	2.1
CC(C)(C)c1ccc(N/C=C(\C#N)C(=O)c2ccsc2)cc1	13*	x
COc1ccc(Br)cc1C1CC(=O)N2CN(C3CCCCC3)CSC2=C1C#N (configuration not stated)	-0.77	-0.3
CCCN(C(=O)c1sc2nc3n(c(=O)c2c1C)CCCC3)c1ccc(F)cc1	x	0.85
Clc1ccccc1-c1ccc(-c2nn3c(-c4ccco4)nnc3s2)o1	15*	0.54

Compound activity: PubChem, Center for Chemical Genomics, University of Michigan
